Common to all, as to experiment: DAPPL (digital affinity profiling via proximity ligation, sequencing); 10 mM Tris-HCl pH 7.5, 50 mM NaCl, 1 mM DTT, 4% glycerol, room temperature, 30 min; GST-TFs on glutathione beads, 16-mer random dsDNA library, 0.1% formaldehyde crosslink after washing; high values mean tight binding
For one test, the target named is T1, FEV (Homo sapiens, UniProt Q99581 1-238).
T1 sequence: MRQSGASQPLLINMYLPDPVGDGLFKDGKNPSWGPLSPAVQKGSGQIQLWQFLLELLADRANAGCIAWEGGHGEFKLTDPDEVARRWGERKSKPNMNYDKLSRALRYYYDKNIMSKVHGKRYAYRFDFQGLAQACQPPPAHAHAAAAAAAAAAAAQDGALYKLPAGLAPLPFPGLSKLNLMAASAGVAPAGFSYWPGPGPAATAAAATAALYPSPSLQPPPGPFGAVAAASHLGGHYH
The note with it: protein: recombinant; tags: N-terminal GST; dsDNA, one strand shown. The method, boiled down:
(§1)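 In yeast, human transcription factors were expressed with a GST fusion, then pulled down on glutathione beads and given DNA barcodes. Pooled with a tag-only sample, they were exposed to 200 nmole of a 16-mer random double-stranded DNA library (Tris/NaCl/DTT/glycerol buffer, room temperature, 30 min), washed, crosslinked with 0.1% formaldehyde, proximity-ligated using BsaI/T4 ligase for 1 h at 37 °C, PCR-amplified and read on an Illumina NextSeq500. Each hexamer's frequency of reads for a factor, divided by the matching frequency for the tag-only sample, gives the binding signal.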

The target in the next test is ETV5 (Homo sapiens, UniProt P41161 1-510). The note with it: protein: recombinant; tags: N-terminal GST; dsDNA, one strand shown. In a few lines:
as §1

In another test the target is HSF1 (Homo sapiens, UniProt Q00613 1-529). The note with it: protein: recombinant; tags: N-terminal GST; chain copies: 3; dsDNA, one strand shown. In a few lines:
as §1

The target in another test is T2, SPIC (Homo sapiens, UniProt Q8N5J4 1-248).
T2 sequence: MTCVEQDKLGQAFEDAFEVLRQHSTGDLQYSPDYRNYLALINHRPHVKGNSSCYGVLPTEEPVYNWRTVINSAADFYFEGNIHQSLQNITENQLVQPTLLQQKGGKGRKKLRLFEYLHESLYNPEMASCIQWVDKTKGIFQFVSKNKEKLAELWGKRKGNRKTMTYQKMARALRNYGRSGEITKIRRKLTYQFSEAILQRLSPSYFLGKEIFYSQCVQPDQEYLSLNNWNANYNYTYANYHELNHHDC
As to conditions: protein: recombinant; tags: N-terminal GST; dsDNA, one strand shown. The method, boiled down: as §1

The target of another test is ELF4 (Homo sapiens, UniProt Q99607 1-663). The note with it: protein: recombinant; tags: N-terminal GST; dsDNA, one strand shown. In a few lines:
as §1

The target of a further test is T3, ELK4 (Homo sapiens, UniProt P28324-2 1-405).
T3 sequence: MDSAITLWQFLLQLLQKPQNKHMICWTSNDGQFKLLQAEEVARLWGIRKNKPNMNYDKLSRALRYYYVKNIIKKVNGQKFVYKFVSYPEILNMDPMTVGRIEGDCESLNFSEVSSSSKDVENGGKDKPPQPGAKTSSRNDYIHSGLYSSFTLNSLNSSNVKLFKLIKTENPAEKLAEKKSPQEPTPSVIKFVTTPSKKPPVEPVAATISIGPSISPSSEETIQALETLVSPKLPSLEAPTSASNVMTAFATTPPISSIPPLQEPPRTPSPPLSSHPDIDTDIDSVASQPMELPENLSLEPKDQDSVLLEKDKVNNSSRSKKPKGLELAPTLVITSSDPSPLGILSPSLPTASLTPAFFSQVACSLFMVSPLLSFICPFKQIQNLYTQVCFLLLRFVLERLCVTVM
As to conditions: protein: recombinant; tags: N-terminal GST; dsDNA, one strand shown. In a few lines: as §1

The target in a further test is T4, ETV2 (Homo sapiens, UniProt O00321 1-342).
T4 sequence: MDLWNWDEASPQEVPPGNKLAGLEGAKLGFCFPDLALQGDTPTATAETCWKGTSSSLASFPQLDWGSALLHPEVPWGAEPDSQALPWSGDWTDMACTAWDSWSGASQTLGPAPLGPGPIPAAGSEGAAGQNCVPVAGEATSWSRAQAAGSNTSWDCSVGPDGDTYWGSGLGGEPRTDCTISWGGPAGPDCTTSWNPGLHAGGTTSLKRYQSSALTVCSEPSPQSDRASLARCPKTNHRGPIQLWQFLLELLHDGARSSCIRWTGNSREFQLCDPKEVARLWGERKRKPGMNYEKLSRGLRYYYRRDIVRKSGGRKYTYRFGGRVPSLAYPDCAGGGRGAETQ
The note with it: protein: recombinant; tags: N-terminal GST; dsDNA, one strand shown. The method, boiled down:
as §1

In a further test the target is T5, ELF3 (Homo sapiens, UniProt P78545 1-371).
T5 sequence: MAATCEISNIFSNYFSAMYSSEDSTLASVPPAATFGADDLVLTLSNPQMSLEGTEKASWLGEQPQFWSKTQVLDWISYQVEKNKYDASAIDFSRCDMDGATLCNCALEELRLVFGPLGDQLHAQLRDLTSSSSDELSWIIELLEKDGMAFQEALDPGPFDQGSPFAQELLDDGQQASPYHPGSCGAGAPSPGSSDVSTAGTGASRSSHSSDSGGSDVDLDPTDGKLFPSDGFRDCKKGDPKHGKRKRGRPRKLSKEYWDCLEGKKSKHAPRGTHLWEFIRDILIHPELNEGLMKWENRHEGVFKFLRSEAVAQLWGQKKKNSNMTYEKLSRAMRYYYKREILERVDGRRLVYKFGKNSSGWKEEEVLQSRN
The note with it: protein: recombinant; tags: N-terminal GST; dsDNA, one strand shown. The method, boiled down:
as §1

The next test deals with CRX (Homo sapiens, UniProt O43186 1-299). As to conditions: protein: recombinant; tags: N-terminal GST; dsDNA, one strand shown. The method, boiled down:
as §1

The target in a further test is ETV1 (Homo sapiens, UniProt P50549 1-477). The note with it: protein: recombinant; tags: N-terminal GST; dsDNA, one strand shown. The method, boiled down:
as §1

For the next test, the target named is T6, ERF (Homo sapiens, UniProt P50548 1-548).
T6 sequence: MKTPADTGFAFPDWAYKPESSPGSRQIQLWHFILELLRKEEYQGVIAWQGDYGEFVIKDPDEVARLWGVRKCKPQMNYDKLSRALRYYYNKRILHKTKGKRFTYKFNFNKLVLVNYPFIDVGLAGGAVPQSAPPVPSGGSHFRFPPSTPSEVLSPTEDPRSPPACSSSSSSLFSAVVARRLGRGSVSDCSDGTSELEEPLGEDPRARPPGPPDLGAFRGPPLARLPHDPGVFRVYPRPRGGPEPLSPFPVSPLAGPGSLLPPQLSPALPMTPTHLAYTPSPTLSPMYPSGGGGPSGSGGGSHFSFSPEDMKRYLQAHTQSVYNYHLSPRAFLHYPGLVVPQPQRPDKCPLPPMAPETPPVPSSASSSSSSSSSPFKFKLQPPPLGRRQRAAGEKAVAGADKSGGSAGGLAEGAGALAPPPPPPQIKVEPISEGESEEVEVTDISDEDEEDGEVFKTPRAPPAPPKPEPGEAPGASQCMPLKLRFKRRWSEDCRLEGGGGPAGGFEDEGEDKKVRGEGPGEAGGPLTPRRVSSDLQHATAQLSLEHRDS
The note with it: protein: recombinant; tags: N-terminal GST; dsDNA, one strand shown. In a few lines: as §1

A further test deals with T7, ETV3L (Homo sapiens, UniProt Q6ZN32 1-361).
T7 sequence: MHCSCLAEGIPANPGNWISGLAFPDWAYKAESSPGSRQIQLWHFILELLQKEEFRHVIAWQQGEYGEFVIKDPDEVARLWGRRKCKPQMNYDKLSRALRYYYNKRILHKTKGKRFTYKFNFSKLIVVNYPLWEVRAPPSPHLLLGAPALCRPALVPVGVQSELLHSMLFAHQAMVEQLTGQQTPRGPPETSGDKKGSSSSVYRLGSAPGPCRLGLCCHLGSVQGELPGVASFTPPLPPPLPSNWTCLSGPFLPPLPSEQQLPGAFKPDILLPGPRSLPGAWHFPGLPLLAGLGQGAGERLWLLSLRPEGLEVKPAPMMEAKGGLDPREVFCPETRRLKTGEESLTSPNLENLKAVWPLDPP
As to conditions: protein: recombinant; tags: N-terminal GST; dsDNA, one strand shown. The method, boiled down:
as §1

A further test deals with T8, ETS2 (Homo sapiens, UniProt P15036 1-469).
T8 sequence: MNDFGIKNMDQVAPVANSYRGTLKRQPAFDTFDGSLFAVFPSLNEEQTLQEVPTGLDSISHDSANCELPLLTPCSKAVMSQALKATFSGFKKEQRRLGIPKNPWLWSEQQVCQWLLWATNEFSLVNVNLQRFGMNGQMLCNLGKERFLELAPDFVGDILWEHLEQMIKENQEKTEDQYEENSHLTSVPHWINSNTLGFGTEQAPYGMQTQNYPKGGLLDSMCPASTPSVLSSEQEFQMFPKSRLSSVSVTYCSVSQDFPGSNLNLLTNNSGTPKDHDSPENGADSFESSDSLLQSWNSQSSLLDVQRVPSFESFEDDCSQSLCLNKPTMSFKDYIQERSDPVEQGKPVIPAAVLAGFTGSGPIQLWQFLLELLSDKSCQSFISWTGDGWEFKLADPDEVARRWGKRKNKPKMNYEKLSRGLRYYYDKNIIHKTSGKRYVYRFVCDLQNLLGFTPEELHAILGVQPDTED
The note with it: protein: recombinant; tags: N-terminal GST; dsDNA, one strand shown. The method, boiled down:
as §1

The target of the next test is T9, SPDEF (Homo sapiens, UniProt O95238 1-335).
T9 sequence: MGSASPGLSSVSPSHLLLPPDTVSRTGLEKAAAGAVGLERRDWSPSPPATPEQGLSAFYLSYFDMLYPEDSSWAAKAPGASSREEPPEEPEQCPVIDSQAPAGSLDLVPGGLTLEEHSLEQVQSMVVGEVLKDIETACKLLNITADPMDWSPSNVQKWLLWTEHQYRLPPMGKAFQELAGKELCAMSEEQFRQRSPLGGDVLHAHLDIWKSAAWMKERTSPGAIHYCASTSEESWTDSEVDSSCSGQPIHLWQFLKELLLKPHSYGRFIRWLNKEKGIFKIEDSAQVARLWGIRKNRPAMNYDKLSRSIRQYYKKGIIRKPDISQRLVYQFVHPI
The note with it: protein: recombinant; tags: N-terminal GST; dsDNA, one strand shown. The method, boiled down: as §1

The target of a further test is T10, ETV7 (Homo sapiens, UniProt Q9Y603 1-341).
T10 sequence: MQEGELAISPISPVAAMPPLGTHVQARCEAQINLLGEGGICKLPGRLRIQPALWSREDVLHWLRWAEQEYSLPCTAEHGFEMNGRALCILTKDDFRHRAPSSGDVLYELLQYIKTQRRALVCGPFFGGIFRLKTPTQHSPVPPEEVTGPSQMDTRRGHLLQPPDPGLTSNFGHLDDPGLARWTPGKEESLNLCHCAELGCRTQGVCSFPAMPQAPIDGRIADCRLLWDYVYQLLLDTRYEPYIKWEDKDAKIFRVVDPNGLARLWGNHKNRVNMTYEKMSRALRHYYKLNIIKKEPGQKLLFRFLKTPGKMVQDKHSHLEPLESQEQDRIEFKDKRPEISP
As to conditions: protein: recombinant; tags: N-terminal GST; dsDNA, one strand shown. The method, boiled down: as §1

The target of the next test is T11, ELF5 (Homo sapiens, UniProt Q9UKW6-2 1-255).
T11 sequence: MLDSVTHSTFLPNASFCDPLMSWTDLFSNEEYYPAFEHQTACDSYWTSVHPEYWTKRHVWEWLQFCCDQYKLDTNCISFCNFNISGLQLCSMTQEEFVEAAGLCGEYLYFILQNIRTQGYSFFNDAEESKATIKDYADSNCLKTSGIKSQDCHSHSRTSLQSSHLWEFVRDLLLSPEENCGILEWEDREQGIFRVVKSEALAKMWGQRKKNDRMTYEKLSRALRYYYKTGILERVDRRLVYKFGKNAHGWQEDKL
As to conditions: protein: recombinant; tags: N-terminal GST; dsDNA, one strand shown. The method, boiled down:
as §1

The target in a further test is T12, ETV3 (Homo sapiens, UniProt P41162-2 1-143).
T12 sequence: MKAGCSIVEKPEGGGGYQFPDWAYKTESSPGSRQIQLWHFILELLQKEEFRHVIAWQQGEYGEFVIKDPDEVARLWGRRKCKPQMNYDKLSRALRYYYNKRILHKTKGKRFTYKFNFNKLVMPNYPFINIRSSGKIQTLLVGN
As to conditions: protein: recombinant; tags: N-terminal GST; dsDNA, one strand shown. The method, boiled down:
as §1

A further test concerns the target ETV6 (Homo sapiens, UniProt P41212 1-452). As to conditions: protein: recombinant; tags: N-terminal GST; dsDNA, one strand shown. The method, boiled down:
as §1

CRX, sequence (O43186 whole entry): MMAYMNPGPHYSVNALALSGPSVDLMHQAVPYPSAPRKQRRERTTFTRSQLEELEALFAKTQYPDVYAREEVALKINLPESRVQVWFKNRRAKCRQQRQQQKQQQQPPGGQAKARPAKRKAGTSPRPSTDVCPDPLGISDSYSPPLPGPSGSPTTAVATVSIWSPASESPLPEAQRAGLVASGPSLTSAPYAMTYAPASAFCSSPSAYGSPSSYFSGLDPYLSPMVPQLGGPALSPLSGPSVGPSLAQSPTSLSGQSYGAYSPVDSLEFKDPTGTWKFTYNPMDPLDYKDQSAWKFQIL
ETV5, sequence (P41161 whole entry): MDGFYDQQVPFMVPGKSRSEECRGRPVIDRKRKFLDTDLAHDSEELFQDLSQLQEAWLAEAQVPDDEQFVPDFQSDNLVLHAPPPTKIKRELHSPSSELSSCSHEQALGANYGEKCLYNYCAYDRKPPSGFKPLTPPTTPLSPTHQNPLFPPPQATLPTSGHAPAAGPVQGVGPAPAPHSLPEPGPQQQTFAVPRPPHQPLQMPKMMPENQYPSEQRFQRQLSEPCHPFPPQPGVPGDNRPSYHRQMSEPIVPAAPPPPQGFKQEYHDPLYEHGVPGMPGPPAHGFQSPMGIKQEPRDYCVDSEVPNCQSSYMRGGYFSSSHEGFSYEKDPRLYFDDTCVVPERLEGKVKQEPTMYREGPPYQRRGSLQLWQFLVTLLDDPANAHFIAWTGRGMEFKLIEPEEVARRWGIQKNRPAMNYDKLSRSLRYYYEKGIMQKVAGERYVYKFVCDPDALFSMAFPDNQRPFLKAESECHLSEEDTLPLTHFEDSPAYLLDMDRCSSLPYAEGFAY
HSF1, sequence (Q00613 whole entry): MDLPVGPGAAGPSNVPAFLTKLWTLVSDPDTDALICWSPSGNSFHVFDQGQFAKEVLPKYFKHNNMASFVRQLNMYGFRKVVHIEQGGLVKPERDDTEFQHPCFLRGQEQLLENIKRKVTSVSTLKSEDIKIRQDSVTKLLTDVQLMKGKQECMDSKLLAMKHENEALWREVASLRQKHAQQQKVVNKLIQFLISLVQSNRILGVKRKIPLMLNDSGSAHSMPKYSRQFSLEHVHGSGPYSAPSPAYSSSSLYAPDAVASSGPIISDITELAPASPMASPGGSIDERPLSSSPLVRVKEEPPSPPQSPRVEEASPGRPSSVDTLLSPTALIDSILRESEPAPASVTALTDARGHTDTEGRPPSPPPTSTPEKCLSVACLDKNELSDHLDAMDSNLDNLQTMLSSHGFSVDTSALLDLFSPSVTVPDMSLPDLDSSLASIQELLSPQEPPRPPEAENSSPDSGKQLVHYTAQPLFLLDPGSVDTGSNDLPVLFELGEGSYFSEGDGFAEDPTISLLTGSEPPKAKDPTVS
ETV6, sequence (P41212 whole entry): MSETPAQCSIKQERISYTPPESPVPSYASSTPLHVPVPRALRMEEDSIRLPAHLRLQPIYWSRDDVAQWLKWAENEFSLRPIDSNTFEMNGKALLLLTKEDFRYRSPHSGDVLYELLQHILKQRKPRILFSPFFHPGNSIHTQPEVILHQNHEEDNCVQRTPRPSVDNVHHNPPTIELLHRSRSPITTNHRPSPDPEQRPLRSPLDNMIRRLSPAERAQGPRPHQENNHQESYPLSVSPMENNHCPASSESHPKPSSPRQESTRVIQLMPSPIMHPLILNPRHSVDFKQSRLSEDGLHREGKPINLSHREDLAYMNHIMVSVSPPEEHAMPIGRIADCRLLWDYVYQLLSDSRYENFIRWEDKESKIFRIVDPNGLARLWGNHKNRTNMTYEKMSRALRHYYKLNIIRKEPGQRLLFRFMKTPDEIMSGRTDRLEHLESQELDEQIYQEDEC
ETV1, sequence (P50549 whole entry): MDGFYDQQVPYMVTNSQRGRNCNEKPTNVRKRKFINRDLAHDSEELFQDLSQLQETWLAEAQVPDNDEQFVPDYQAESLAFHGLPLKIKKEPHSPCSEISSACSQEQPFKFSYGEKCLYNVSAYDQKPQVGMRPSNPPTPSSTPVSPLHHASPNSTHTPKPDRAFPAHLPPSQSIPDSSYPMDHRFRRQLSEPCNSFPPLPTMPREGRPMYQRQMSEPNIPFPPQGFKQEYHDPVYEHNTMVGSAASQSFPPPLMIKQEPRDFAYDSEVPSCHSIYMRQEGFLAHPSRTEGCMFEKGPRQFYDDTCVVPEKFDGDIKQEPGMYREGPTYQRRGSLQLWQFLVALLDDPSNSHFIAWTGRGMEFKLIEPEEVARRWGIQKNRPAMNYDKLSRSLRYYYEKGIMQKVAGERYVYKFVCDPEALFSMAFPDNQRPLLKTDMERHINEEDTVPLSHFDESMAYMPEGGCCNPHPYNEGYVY
ELF4, sequence (Q99607 whole entry): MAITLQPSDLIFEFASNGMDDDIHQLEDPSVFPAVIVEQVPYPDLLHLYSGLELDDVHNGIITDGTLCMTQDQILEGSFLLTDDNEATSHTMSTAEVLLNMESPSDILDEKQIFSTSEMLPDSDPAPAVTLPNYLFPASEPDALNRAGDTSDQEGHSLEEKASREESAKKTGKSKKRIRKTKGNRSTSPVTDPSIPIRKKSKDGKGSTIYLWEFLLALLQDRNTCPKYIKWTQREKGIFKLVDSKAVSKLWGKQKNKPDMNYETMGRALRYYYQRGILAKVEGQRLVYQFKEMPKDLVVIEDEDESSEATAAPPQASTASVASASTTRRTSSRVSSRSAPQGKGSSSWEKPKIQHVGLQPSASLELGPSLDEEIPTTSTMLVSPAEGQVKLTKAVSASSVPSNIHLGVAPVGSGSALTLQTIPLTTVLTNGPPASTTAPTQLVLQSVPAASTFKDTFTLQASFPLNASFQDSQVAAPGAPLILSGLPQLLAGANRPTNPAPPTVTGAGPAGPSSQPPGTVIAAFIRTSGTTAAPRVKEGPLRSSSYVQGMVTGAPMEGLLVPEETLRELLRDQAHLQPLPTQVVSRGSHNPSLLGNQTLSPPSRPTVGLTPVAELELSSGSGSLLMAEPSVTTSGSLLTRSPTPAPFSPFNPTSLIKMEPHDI

Turning to CTCTAG, the binding signal was 1.25 fold enrichment (6-mer frequency, TF over GST control) with FEV; 1.3 fold enrichment (6-mer frequency, TF over GST control) in the test with ETV5; 2.39 fold enrichment (6-mer frequency, TF over GST control) in the test with HSF1; 1.37 fold enrichment (6-mer frequency, TF over GST control) in the test with SPIC; 1.32 fold enrichment (6-mer frequency, TF over GST control) with ELF4; 1.31 fold enrichment (6-mer frequency, TF over GST control) with ELK4. Moreover, the binding signal in the test with ETV2 was 1.12 fold enrichment (6-mer frequency, TF over GST control); in the test with ELF3, 1.1 fold enrichment (6-mer frequency, TF over GST control); in the test with CRX, 1.46 fold enrichment (6-mer frequency, TF over GST control); with ETV1, 1.16 fold enrichment (6-mer frequency, TF over GST control); in the test with ERF, 1.31 fold enrichment (6-mer frequency, TF over GST control); with ETV3L it was 1.28 fold enrichment (6-mer frequency, TF over GST control). Also, the binding signal was 1.26 fold enrichment (6-mer frequency, TF over GST control) in the test with ETS2; 1.24 fold enrichment (6-mer frequency, TF over GST control) in the test with SPDEF; 1.27 fold enrichment (6-mer frequency, TF over GST control) in the test with ETV7; 1.22 fold enrichment (6-mer frequency, TF over GST control) with ELF5; 1.4 fold enrichment (6-mer frequency, TF over GST control) in the test with ETV3; 1.34 fold enrichment (6-mer frequency, TF over GST control) in the test with ETV6.
